# Vif-APOBEC3G blk = blocks the Vif interaction with human APOBEC3G | HeLa A3G-eYFP + Vif (tagged APOBEC3G with the HIV-1 protein that degrades it), YFP fluorescence, overnight | Potency, µM (titrated, usually from 46.1 µM), inactives show at the top dose activity, negative = active, most hits filed as inhibitors | 410,000 compounds, 0.076% hits | Q9HC16 | AID 602310; further: potency means the concentration at half of the fitted maximal effect; on the % scale 0 is the no-effect control and ±100 the full control effect; nearly all actives have a fitted effect of over 60% in size
#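 HeLa cells stably expressing Vif and C-terminally eYFP-tagged A3G, seeded overnight at 37 deg C, then exposed to compound by pintool overnight at 37 deg C. Rise in yellow fluorescence (Ex 488/Em 500-530, Acumen) marks blocked Vif-driven A3G degradation.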
# Pin1 inhibitor = human Pin1 inhibition | Q13526 | Pin1 FP peptide displacement, HiFluor488, 10 min | Potency, µM (series often up to 115 µM), for the others: top-dose activity, negative = inhibition, hits mostly inhibitors | 390,000 compounds, 0.009% hits | AID 504891; active means well fitted inhibition curve with a large enough effect in the polarisation, with a control signal flat, not every such curve was filed as active; inconclusive means small, poorly fitted or top-dose-only effect, or effect the other way, or a change in a side signal; inactive means no such curve, though single readings can be large or run the other way; the % refers to the polarisation; further: potency means the concentration at half of the fitted maximal effect; on the % scale 0 is the no-effect control and ±100 the full control effect
# PGK inhibitor = inhibitors of T. brucei phosphoglycerate kinase | 380,000 compounds, 0.043% hits | Potency, µM (titrated, usually from 57.5 µM), inactives show at the top dose activity change, negative = inhibition, most hits filed as inhibitors | AID 602233 | PGK/GAPDH coupled, Kinase-Glo luminescence, 60 min; further: potency means the concentration at half of the fitted maximal effect; on the % scale 0 is the no-effect control and ±100 the full control effect; nearly all actives have a fitted effect of over 60% in size
# Target sequence (P07378 whole entry, looked up): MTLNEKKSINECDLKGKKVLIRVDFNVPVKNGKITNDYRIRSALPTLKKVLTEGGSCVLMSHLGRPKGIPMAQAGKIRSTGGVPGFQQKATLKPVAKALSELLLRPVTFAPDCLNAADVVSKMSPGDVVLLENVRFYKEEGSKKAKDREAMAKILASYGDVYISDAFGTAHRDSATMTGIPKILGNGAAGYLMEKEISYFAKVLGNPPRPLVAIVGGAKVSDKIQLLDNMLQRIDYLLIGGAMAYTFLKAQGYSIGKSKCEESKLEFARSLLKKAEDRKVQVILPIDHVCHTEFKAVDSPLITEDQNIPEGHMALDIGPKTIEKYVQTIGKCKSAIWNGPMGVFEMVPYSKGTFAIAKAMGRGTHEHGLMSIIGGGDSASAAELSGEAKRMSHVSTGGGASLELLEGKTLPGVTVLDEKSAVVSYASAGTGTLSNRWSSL
#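 Recombinant glycosomal PGK reaction used 1,3-bisphosphoglycerate generated in-well by GAPDH (100nM final) in 100mM TEA pH 7.6, 5mM MgCl2, 0.01% Tween-20. After 60 minutes at room temperature, ATP was read by Kinase-Glo Plus luminescence end-point.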
# Vif-APOBEC3F blk = inhibitors of Vif-A3F interaction | HeLa A3F-eYFP + Vif (tagged APOBEC3F with the HIV-1 protein that degrades it), YFP fluorescence increase | 390,000 compounds, 0.2% hits | Potency, µM (doses to about 46.1 µM), without a hit: at the top dose activity, negative = active | AID 602313; further: potency means the concentration at half of the fitted maximal effect; % of control where 0% means no effect; nearly all actives have a fitted effect of over 65% in size
#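 HeLa cells stably expressing Vif plus C-terminally eYFP-tagged A3F were seeded, incubated overnight at 37 deg C, dosed with compound, incubated overnight again at 37 deg C. Yellow fluorescence (Ex 488/Em 500-530) reported blocked Vif-mediated A3F-eYFP degradation.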
# IDH1 R132H inh = human IDH1 R132H inhibition. O75874. 390,000 compounds, 0.093% hits. Potency, µM (top dose mostly 76.6 µM), without a hit: at the highest dose activity change, negative = inhibition, most hits filed as inhibitors. AID 602179. IDH1-R132H enzyme, NADPH consumption, diaphorase/resazurin fluorescence; further: potency means the concentration at half of the fitted maximal effect; on the % scale 0 is the no-effect control and ±100 the full control effect; nearly all actives have a fitted effect of over 65% in size
# Target sequence (O75874 whole entry R132H, stated change not applied): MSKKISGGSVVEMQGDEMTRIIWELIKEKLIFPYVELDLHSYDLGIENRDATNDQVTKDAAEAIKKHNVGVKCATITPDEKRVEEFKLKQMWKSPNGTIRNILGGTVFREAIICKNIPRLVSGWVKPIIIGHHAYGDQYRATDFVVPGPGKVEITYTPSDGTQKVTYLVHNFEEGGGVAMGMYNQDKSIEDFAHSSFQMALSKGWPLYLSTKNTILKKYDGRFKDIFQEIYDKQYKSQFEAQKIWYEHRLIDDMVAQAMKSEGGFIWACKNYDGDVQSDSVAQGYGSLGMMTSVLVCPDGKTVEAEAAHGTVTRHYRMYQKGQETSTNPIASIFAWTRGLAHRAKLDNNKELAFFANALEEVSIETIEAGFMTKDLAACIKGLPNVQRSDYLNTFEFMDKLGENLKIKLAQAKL
#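 IDH1-R132H (0.5 ug/mL dispensed) in pH 7.5 Tris buffer was preincubated 30 min with compound, then given a substrate mix of 0.016 mM NADPH and 2 mM alpha-KG for 80 min at room temperature; remaining NADPH was read by diaphorase/resazurin fluorescence.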
# LDHA inh = inhibitors of human lactate dehydrogenase A. purified LDHA, NADH/diaphorase-resazurin fluorescence; hits give low values. AID 1347041. activity change, % (values are at about 110 or 230 µM). P00338. 480,000 compounds, 0.15% hits; in the data active means activity change below about -30%; inconclusive means mostly about -25% to -30%;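 further: plate controls were DMSO wells for no effect and wells without enzyme for full effect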
#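 Enzyme activity of human lactate dehydrogenase 5 (2 nM; 0.06 mM NADH, 0.2 mM pyruvate, 5 min, RT) is measured via a resazurin/diaphorase fluorescence readout of residual NADH.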
# Resorufin autofl = autofluorescence interference, mutant IDH1 hit counter-screen; shares compounds with IDH1 R132H inh; Resorufin detection reagent fluorescence interference, cell-free; inhibition of signal, % at 51.2 µM; 750 tested, under 10 active; AID 623980;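 further: 0% = wells with normal resorufin and full inhibition = wells lacking resorufin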
# IDH1 WT = wild-type IDH1 (human) inhibition counterscreen. AID 623995. Potency, µM (doses to about 115 µM), for the others: at the highest dose activity change, negative = inhibition, actives largely listed as inhibitors. 750 compounds, 9% hits. WT IDH1 enzyme, NADPH diaphorase/resazurin fluorescence. shares compounds with IDH1 R132H inh;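 further: potency means the concentration at half of the fitted maximal effect; 0% = full WT IDH1 enzyme control and full inhibition = no enzyme wells; nearly all actives have a fitted effect of over 55% in size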
# mIDH1 confirm = confirmation of human mutant IDH1 inhibitors; shares compounds with IDH1 R132H inh; IDH1 R132H enzyme, NADPH diaphorase/resazurin fluorescence; Potency, µM (series often up to 76.6 µM), for inactives: at the highest dose activity change, negative = inhibition, most hits filed as inhibitors; 750 compounds, 83% hits; AID 624002; further: potency means the concentration at half of the fitted maximal effect; nearly all actives have a fitted effect of over 50% in size
# * marks the source's active call; other numbers are inactive results; i = inactive; ? = inconclusive; nt = not tested or not shown. Most compounds without a hit are left out; they make up all but 0.49% or so of the library. Unless noted, the call rests on the fitted dose curve; in most records, active means well fitted curve in the direction sought with a large enough effect; inconclusive means small, poorly fitted or top-dose-only effect, or another doubt; inactive means no such curve, though single readings can be large; an effect the other way counts as inactive or inconclusive.
SMILES,Vif-APOBEC3G blk,Pin1 inhibitor,PGK inhibitor,Vif-APOBEC3F blk,IDH1 R132H inh,LDHA inh,Resorufin autofl,IDH1 WT,mIDH1 confirm
CCCOC(=O)CSC1=C(C#N)C(c2ccccc2OCC)C(C#N)C(=O)N1 (configuration not stated),-1.7%,-6.0%,i,0.0%,?,-19.2,-2.8,70.5%,44.7µM*
N#CC(C#N)=C1C(=O)N(CCN2CCOCC2)c2ccccc21,-15.4%,7.5%,1.9%,-17.3%,?,36.5,4.5,16.7%,44.7µM*
Cc1cccn2c(=O)c(/C=C(\C#N)S(=O)(=O)c3ccccc3)c(N3CCC(C(N)=O)CC3)nc12,-1.5%,?,6.3%,1.5%,?,-2.4,0.9,-0.6%,39.8µM*
Cc1sc(NC(=O)c2ccco2)c(C(c2cccnc2)N2CCC(C)CC2)c1C (configuration not stated),0.3%,6.4%,-6.4%,nt,?,-6.4,-4.6,1.3%,?
Cc1cc(C)nc(SCC(=O)Nc2ccc(Br)cn2)n1,-6.3%,2.4%,-8.0%,2.6%,3.7%,-2.4,nt,nt,nt
COc1ccc(Cl)cc1N(C(=O)c1ccco1)C(C(=O)NC1CCCC1)c1cccnc1 (configuration not stated),-3.8%,-5.6%,-8.6%,-6.8%,?,-16.9,1.9,-2.0%,?
Cc1nn(-c2ccccc2)c2c1C(c1ccc(O)c(O)c1)N1C(=N2)C(Nc2ccccc2)=Nc2ccccc21 (configuration not stated),-0.1%,?,7.7%,0.9%,29.3µM*,-1.7,1.5,5.3%,39.8µM*
O=C(NC1CCCC1)C(c1ccccc1F)N(C(=O)c1csnn1)c1ccccc1 (configuration not stated),-6.5%,-1.9%,8.6%,7.7%,?,-10.5,-2.7,7.5%,15.8µM*
Cc1cc(C)nc(SCC(=O)NC2=NN=C(c3ccc(Br)cc3)CS2)n1,-17.3%,0.6%,-2.3%,-5.4%,?,-6.5,-2.7,139.9%,44.7µM*
O=C(NC(=S)Nc1ccccc1N1CCCC1)c1ccc(-c2cccc([N+](=O)[O-])c2)o1,1.4%,-12.0%,-11.2%,-5.5%,9.5%,-3.2,nt,nt,nt
Cc1cc(C)cc(NC(=O)CSc2c(C(C)C)cnc3c2c(=O)n(C)c(=O)n3C)c1,3.5%,2.4%,-3.4%,-10.2%,?,-9.4,-7.6,-11.6%,-6.9%
COc1cc(C2Oc3cc(C4Oc5cc(O)cc(O)c5C(=O)C4O)ccc3OC2CO)ccc1O (configuration not stated),-12.2%,3.5%,-3.2%,-0.7%,-7.6%,-4.2,nt,nt,nt
CCOc1ccc(-n2cc(-c3ccccc3)c3c(NC4CCCC4)ncnc32)cc1,-2.0%,-4.2%,i,2.3%,?,-5.4,-4.2,-2.2%,10µM*
CC(CO)NC(=O)C(C)Sc1ccccc1 (configuration not stated),nt,nt,nt,nt,nt,-0.5,nt,nt,nt
CC[C@]12c3[nH]c4cc(CCC(=O)N(C)C)ccc4c3CCN1C(=O)[C@@H](CC(=O)NC/C=C(\C)CCC=C(C)C)C[C@@H]2C(=O)N1CCN(C(=O)c2ccco2)CC1,-11.3%,0.4%,-8.2%,7.2%,?,-11.1,-10.8,-7.4%,31.6µM*
CC1(C)CC(=O)C2=C(C1)NC1=C(C(=O)c3ccccc31)C2c1cc([N+](=O)[O-])ccc1O (configuration not stated),-6.8%,-1.9%,-9.5%,-2.8%,?,-6.3,10.6,-7.0%,31.6µM*
CC1CCCCC1NC(=O)c1cn(C)c2ccc(S(=O)(=O)N3CCCC3)cc2c1=O (configuration not stated),-1.2%,-1.5%,2.0%,-9.4%,?,1.4,3.7,-4.1%,22.4µM*
Cc1ccc(OCC(=O)N(C)CC(=O)NCc2ccco2)c(Br)c1,-11.2%,?,?,-2.2%,6.0%,2.6,nt,nt,nt
Cc1ccc(N2C(=O)CCSC23C(=O)N(Cc2ccccc2)c2ccccc23)cc1 (configuration not stated),0.0%,-3.7%,i,-22.1%,?,5.3,-5.0,-17.0%,44.7µM*
Cc1ncc(CO)c2c1Oc1nc(-c3ccccc3F)nc(SCC(=O)N(C)c3ccccc3)c1C2,?,79.5%,-4.5%,4.0%,52.1µM*,-5.3,-0.5,10.1%,?
Fc1ccccc1CCNc1ncnc2nc[nH]c12,nt,nt,nt,nt,nt,7.8,nt,nt,nt
CCC(=O)Oc1ccc2c(=O)c(-c3ccc4ccccc4n3)c(CC)oc2c1C,-3.8%,-14.6%,10.4%,-4.3%,52.1µM*,-6.5,-9.1,1.8%,7.08µM*
C[C@H](NC(=O)[C@H](Cc1ccccc1)n1c(=O)[nH]c2ccccc2c1=O)C(=O)N1CCC[C@H]1C(=O)O,0.3%,-5.7%,-0.8%,-17.8%,15.2%,-2.1,nt,nt,nt
CCCC(CCC)c1nc2ccncc2[nH]1,-1.0%,-11.3%,-8.7%,6.1%,11.0%,-17.5,nt,nt,nt
Cc1ccc(N(C(=O)Cc2c[nH]c3ccccc23)C(C(=O)NC2CCCCC2)c2ccco2)cc1 (configuration not stated),-0.3%,5.7%,-4.1%,4.8%,?,1.9,5.9,-2.8%,6.31µM*
SMILES,Vif-APOBEC3G blk,Pin1 inhibitor,PGK inhibitor,Vif-APOBEC3F blk,IDH1 R132H inh,LDHA inh,Resorufin autofl,IDH1 WT,mIDH1 confirm
CCc1cc(=O)n(CC(=O)N2CCCCC2CC)c(-c2ccccc2)n1 (configuration not stated),nt,nt,nt,nt,nt,-0.2,nt,nt,nt
COc1cccc(-c2csc(-c3nc(-c4ccc(C)cc4)c(C)s3)n2)c1,nt,nt,nt,nt,nt,10.1,nt,nt,nt
CC(C)C[C@@H](CN1CCC[C@@H]1CN1C(=O)C(=O)NC[C@@H]1Cc1ccccc1)N1C[C@H](Cc2ccccc2)N(CC2CCCCC2)C(=O)C1=O,nt,nt,nt,nt,nt,-3.4,nt,nt,nt
Cc1cc(C)cc(NC(=O)CCCn2cnc3c2c(=O)n(C)c(=O)n3C)c1,nt,nt,nt,nt,nt,0.8,nt,nt,nt
COc1ccc(NC(=O)NC2CCN(c3nc(C)cc(C)n3)CC2)cc1,nt,nt,nt,nt,nt,11.1,nt,nt,nt
Cc1ccnc(N2C(=O)c3cccc4c([N+](=O)[O-])ccc(c34)C2=O)c1,4.3%,?,-2.5%,?,16.7%,28.6,nt,nt,nt
Cn1c2ccccc2c(=O)c2c(=O)n(-c3ccccc3)c(C3CCCCC3)nc21,2.5%,1.8%,13.6%,-4.3%,11.7µM*,-6.1,-1.7,25.1µM*,4.47µM*
